The source made the active and inactive calls. The calls were made as follows: active = hit-call score of the fitted dose curve at least 0.9, where 1 is the maximum; inactive = score below 0.9.

Consider 15 molecules from PubChem BioAssay (EPA / NIEHS).

What all share (settings): mRNA level, 48 h; actives raise or lower the signal
Read-out in experiment [1]: MicroRNA 122 (MIR122), gene 406906
Description: LTEA_HepaRG_MIR122: Life Technologies and Expression Analysis (LTEA) Assay for MicroRNA 122 (MIR122) using HepaRG (AID 2283516). Also: the transcript read is the microRNA miR-122. The essentials:
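HepaRG, 48 h exposure, 8-pt half-log from 100 uM, 0.5% DMSO; TaqMan qRT-PCR; bidirectional fit vs DMSO.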

Read-out in experiment [2]: MYC, MYC (gene 4609)
As to the kind of experiment: LTEA_HepaRG_MYC: Life Technologies and Expression Analysis (LTEA) Assay for MYC using HepaRG (AID 2283518). In outline: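 Expression changes were scored by TaqMan qRT-PCR with ACTB, GAPDH and POLR2A normalization. Cultures in serum-free induction medium received duplicate 8-point concentration series, highest 100 uM, for 48 h; DMSO (0.5%) served as baseline.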

Read-out in experiment [3]: matrix metalloproteinase-3 (MMP3), MMP3 (gene 4314)
As to the kind of experiment: LTEA_HepaRG_MMP3: Life Technologies and Expression Analysis (LTEA) Assay for matrix metalloproteinase-3 (MMP3) using HepaRG (AID 2283519). The essentials: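 HepaRG, human; 48 h dosing, 8 conc. (max 100 uM, half-log), duplicate, 0.5% DMSO. Readout: MMP3 transcript by Fluidigm TaqMan qRT-PCR, ACTB/GAPDH/POLR2A-normalised. Gain or loss fitted vs DMSO.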

Read-out in experiment [4]: Paternally Expressed 10 (PEG10), PEG10 (gene 23089)
As to the kind of experiment: LTEA_HepaRG_PEG10: Life Technologies and Expression Analysis (LTEA) Assay for Paternally Expressed 10 (PEG10) using HepaRG (AID 2283520).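 As to AC50: PEG10 transcript by qRT-PCR normalised to ACTB GAPDH and POLR2A.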 In outline: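 Chemicals tested on HepaRG cells for 48 h, highest concentration 100 uM. PEG10 expression assessed by qRT-PCR relative to DMSO control.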

Read-out in experiment [5]: Nuclear factor NF-kappa-B p105 subunit (Homo sapiens) (UniProt P19838)
As to the kind of experiment: LTEA_HepaRG_NFKB1: Life Technologies and Expression Analysis (LTEA) Assay for Nuclear Factor Kappa B Subunit 1 (NFKB1) using HepaRG (AID 2283521). The essentials:
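Differentiated human HepaRG cells in serum-free induction medium with 0.5% DMSO were exposed for 48 h to eight half-log concentrations, top 100 uM, in duplicate. NFKB1 mRNA measured by Fluidigm TaqMan qRT-PCR, normalised to ACTB, GAPDH and POLR2A; bidirectional fit versus DMSO.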

Read-out in experiment [6]: Protein phosphatase 2A (PPP2R4), PTPA (gene 5524)
Description: LTEA_HepaRG_PPP2R4: Life Technologies and Expression Analysis (LTEA) Assay for Protein phosphatase 2A (PPP2R4) using HepaRG (AID 2283522). The essentials:
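Gene-expression endpoint in HepaRG hepatic cells: 48 h treatment across eight half-log concentrations up to 100 uM in 0.5% DMSO. PPP2R4 mRNA by qRT-PCR, normalized to three endogenous control genes.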

Read-out in experiment [7]: Phosphatase and tensin (PTEN), PTEN (gene 5728)
Description: LTEA_HepaRG_PTEN: Life Technologies and Expression Analysis (LTEA) Assay for Phosphatase and tensin (PTEN) using HepaRG (AID 2283523). In outline: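 Read-out is PTEN transcript level by multiplexed TaqMan qRT-PCR after 48 h chemical treatment of human HepaRG cultures in serum-free induction medium. Concentrations spanned 100 uM downward in half-log steps, 0.5% DMSO throughout; activity fitted in both directions against vehicle.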

Read-out in experiment [8]: solute carrier (SLC22A1), SLC22A1 (gene 6580)
Description: LTEA_HepaRG_SLC22A1: Life Technologies and Expression Analysis (LTEA) Assay for solute carrier (SLC22A1) using HepaRG (AID 2283524).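 As to AC50: TaqMan qRT-PCR normalized to ACTB GAPDH and POLR2A housekeeping genes.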 In outline:
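HepaRG (human liver line), 48 h dosing in serum-free induction medium; 8 conc., half-log down from 100 uM, 0.5% DMSO vehicle, duplicates. Endpoint: SLC22A1 mRNA, qRT-PCR, housekeeping-normalized; gain/loss fit vs DMSO.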

Read-out in experiment [9]: Pyruvate Dehydrogenase Kinase 4 (PDK4), PDK4 (gene 5166)
As to the kind of experiment: LTEA_HepaRG_PDK4: Life Technologies and Expression Analysis (LTEA) Assay for Pyruvate Dehydrogenase Kinase 4 (PDK4) using HepaRG (AID 2283525). In outline:
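In this multiplexed human HepaRG expression assay, cells are treated 48 h with test chemicals across an eight-point range starting at 100 uM. PDK4 mRNA changes, normalized to ACTB/GAPDH/POLR2A, are fitted in both directions relative to vehicle.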

Read-out in experiment [10]: matrix metalloproteinase-10 (MMP10), MMP10 (gene 4319)
Description: LTEA_HepaRG_MMP10: Life Technologies and Expression Analysis (LTEA) Assay for matrix metalloproteinase-10 (MMP10) using HepaRG (AID 2283517). The essentials: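 Gain or loss of MMP10 mRNA is fitted relative to the 0.5% DMSO vehicle. The human hepatic line HepaRG receives a 48-hour serum-free exposure, in duplicate, with a maximum concentration of 100 uM.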

Chain of Nuclear factor NF-kappa-B p105 subunit (Homo sapiens) (P19838 whole entry, looked up): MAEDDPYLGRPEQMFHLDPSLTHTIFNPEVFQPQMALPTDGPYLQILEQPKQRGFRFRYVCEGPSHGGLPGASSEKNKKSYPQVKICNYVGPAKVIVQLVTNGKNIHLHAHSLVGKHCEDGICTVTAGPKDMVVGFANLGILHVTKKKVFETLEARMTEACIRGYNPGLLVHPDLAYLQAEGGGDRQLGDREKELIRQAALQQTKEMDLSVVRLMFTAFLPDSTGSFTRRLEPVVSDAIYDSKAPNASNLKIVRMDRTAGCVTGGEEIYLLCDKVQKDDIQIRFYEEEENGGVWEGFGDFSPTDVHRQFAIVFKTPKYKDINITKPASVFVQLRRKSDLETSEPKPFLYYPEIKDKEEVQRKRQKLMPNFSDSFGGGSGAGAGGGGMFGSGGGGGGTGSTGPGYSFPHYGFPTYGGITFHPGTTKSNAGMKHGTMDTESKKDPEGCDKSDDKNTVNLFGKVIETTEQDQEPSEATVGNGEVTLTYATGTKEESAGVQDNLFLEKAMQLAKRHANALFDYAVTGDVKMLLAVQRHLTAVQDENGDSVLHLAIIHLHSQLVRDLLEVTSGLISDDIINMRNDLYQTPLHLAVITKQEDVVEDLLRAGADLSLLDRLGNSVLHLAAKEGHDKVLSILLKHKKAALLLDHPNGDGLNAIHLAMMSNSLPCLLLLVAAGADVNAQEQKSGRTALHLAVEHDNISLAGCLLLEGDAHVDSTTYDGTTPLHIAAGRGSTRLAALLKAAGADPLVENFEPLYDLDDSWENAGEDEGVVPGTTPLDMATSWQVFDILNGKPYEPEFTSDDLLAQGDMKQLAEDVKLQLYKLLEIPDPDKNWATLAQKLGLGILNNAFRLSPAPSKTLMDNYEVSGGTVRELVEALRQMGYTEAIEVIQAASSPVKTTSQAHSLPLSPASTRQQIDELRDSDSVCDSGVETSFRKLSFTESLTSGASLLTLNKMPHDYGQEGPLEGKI

`CCOC(=O)C(O)(c1ccc(Cl)cc1)c1ccc(Cl)cc1`: the molecule was called inactive in experiment [1], in experiment [2], in [3], in [4], in [5] and in [6]. Further, the call in [7] and in experiment [8] was inactive. Further, the half-maximal activity concentration (AC50) in experiment [9] is 36.2 µM (active).
In the case of `Cc1cccc(C)c1N`, the result in experiment [1], in experiment [10], in experiment [2], in experiment [3], in [4] and in experiment [5] was inactive. Further, the outcome in [6], in [7], in experiment [8] and in experiment [9] was inactive.
As for `CCC(C)(c1ccc(O)cc1)c1ccc(O)cc1`, the molecule was called inactive in experiment [1], in experiment [10], in [2], in experiment [5], in experiment [6] and in experiment [7]. Further, the outcome in experiment [8] and in [9] was inactive. Besides, in [4], the AC50 is 80.3 µM (active).
For the molecule `CCC(C)(CC)c1cc(NC(=O)c2c(OC)cccc2OC)on1`, the molecule was classed as inactive in experiment [1], in experiment [10], in [5], in [6], in experiment [7] and in [9]. Also, the AC50 in experiment [2] is 25.7 µM (active); in experiment [4], 14.2 µM (active); in experiment [8], 34.6 µM (active).
Turning to `ClC1=C(Cl)[C@]2(Cl)[C@@H]3[C@@H](Cl)[C@H]4O[C@H]4[C@@H]3C1(Cl)C2(Cl)Cl`, the outcome in [1], in [10], in experiment [2], in [4], in [5] and in [6] was inactive. Further, the result in experiment [7] and in experiment [9] was inactive. The concentration at half-maximal activity (AC50) in [8] was 50 µM (active).
Regarding `CN(C)CCO`, the call in experiment [1], in experiment [10], in [2], in [4], in experiment [5] and in experiment [6] was inactive. For the same molecule, the molecule was classed as inactive in experiment [7], in [8] and in experiment [9].
As to `O=C(N[C@H]1CN2CCC1CC2)c1cc2ccoc2cn1`, the call in experiment [1], in experiment [2], in experiment [3], in experiment [4], in [5] and in experiment [6] was inactive. Further, the molecule was classed as inactive in experiment [7], in experiment [8] and in experiment [9].
As to `O=C(NC(=O)c1c(F)cccc1F)Nc1cc(Cl)c(OC(F)(F)C(F)F)c(Cl)c1`, the molecule was called inactive in experiment [1], in experiment [2], in [3], in [4], in [5] and in experiment [6]. The call in [7], in experiment [8] and in [9] was inactive.
Take `O=NN(c1ccccc1)c1ccccc1`: the molecule was classed as inactive in [1], in experiment [2], in experiment [4], in [6], in experiment [7] and in experiment [8]. The outcome in [9] was inactive. Besides, the concentration at half-maximal activity (AC50) in experiment [3] is 80.6 µM (active).
Regarding `Cc1ccccc1CO[C@@H]1C[C@@]2(C(C)C)CC[C@]1(C)O2`, the molecule was called inactive in experiment [1], in [10], in experiment [2], in experiment [3], in experiment [4] and in experiment [5]. The molecule was called inactive in [6], in experiment [7] and in [8]. The concentration at half-maximal activity (AC50) in experiment [9] is 50 µM (active).
As to `CCOCCOC(C)=O`, the call in experiment [1], in [2], in experiment [3], in [4], in experiment [6] and in experiment [7] was inactive. Besides, the result in experiment [8] and in [9] was inactive.
Turning to `ClC1=C(Cl)[C@]2(Cl)[C@@H]3[C@@H]4C[C@@H]([C@H]5O[C@@H]45)[C@@H]3[C@@]1(Cl)C2(Cl)Cl`, the result in experiment [1], in experiment [10], in [3], in experiment [4], in experiment [5] and in experiment [6] was inactive. Also, the half-maximal activity concentration (AC50) was 9.92 µM (active) in [2], 33.3 nM (active) in experiment [7], 50 µM (active) in [8] and 0.00905 µM (active) in experiment [9].
As to `CCSC(=O)N(CC)C1CCCCC1`, the call in experiment [1], in experiment [10], in [2], in [3], in experiment [4] and in experiment [5] was inactive. In addition, the call in [6], in [7], in [8] and in experiment [9] was inactive.
Turning to `CCC(=O)O[C@H]1CC[C@H]2[C@@H]3CCC4=CC(=O)CC[C@]4(C)[C@H]3CC[C@]12C`, the call in experiment [1], in [10], in experiment [2], in experiment [5], in [6] and in [7] was inactive. The call in [8] and in experiment [9] was inactive. Also, the AC50 in experiment [4] is 13.3 µM (active).
With `Cc1cc2c3c(c1)C(c1ccccc1)=N[C@@H](NC(=O)c1ccncc1)C(=O)N3CC2`, the outcome in experiment [1], in experiment [10], in experiment [2], in experiment [3], in [4] and in [6] was inactive. In addition, the call in experiment [7] was inactive. For the same molecule, the concentration at half-maximal activity (AC50) in [8] and in [9] was 50 µM (active) throughout.

The term AC50 denotes the concentration at which the activity in the assay is half-maximal.
